Experimental data as given in the supplement of paper PMC11417369.
± gives the standard deviation of the averaged measurements. Over roughly 25,000 sequences, “ln(normalized median fluorescence intensity)” has its median near 7.9; the highest 2% begin near 11. Many of the other results were omitted from the sample, so the highest values are more common in it than they were.

System: PfAP2-I AP2 domain 3 (GST-tagged)
Experiment: gcPBM binding intensity (ln(normalized median fluorescence intensity)); higher = stronger DNA binding
Outline: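 An Agilent 4 × 180k array of primer-extended double-stranded 36-bp intergenic genomic probes, with negative controls, was incubated for 1 h with GST-tagged P. falciparum DNA-binding domains expressed in E. coli. Alexa488 anti-GST antibody detected bound protein, scanned at 488 nm. Binding intensity is the highest Masliner-normalised natural-log median intensity across replicate spots of either probe orientation.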

Row | Sequence | gcPBM binding intensity (ln)
1 | TTGATATATAATAATACACACTTACATAATTAATTA [CACACA_site4320] | 7.88 ± 0.37
2 | TTTTATTGTTGTTATACACACCATATAAAATATTTC [CACACA_site4983] | 7.92 ± 0.6
3 | ATTTATGGAAAAAGAACACACAATCAAACAAAAATA [CACACA_site3707] | 8.01 ± 0.57
4 | TTTTATATCTACCTTTGTACATATTTATTTTTTTTA [XGTACX_site7872] | 8.01 ± 0.74
5 | TTTTTATATGCGTATTGTACATTATACATATATATA [XGTACX_site6786] | 7.97 ± 0.38
6 | ATAAAATATCAATACCGTACACAAGCAGGTAAAATA [XGTACX_site3719] | 7.82 ± 0.8
7 | GTATAGAGAAAAAACTGTACTTTATATAAATATTTA [XGTACX_site3972] | 7.53 ± 0.3
8 | AAAGATATAAATTACTGTACTAATGAAATTGGTAAA [XGTACX_site3582] | 7.67 ± 0.28
9 | AATATATTTATATAGTGTACATTTTTTATATATGTA [XGTACX_site8142] | 7.67 ± 0.18
10 | ATCATTTTTAATAAATGTACAAGTTTTAAAAAAAAA [XGTACX_site7340] | 7.7 ± 0.6
11 | TAAATTTTTTTTTTTTGTACACAAAAATATAATATT [XGTACX_site8151] | 7.61 ± 0.31
12 | TTTTTAAAAAAACATACACACAAAAAAAAAAAAAAA [CACACA_site3935] | 8.11 ± 0.67
13 | TTTGTTCTTTTTGAAGTGCACTGAAATATAACAAAA | 11.3 ± 0.16
14 | AAAGAAGGGAAACACACACACACACCCACAAAAAAA [CACACA_site3766] | 8.17 ± 0.21
15 | ACTTTAACCTGAACGGTGCATAAAATTTTGGCATTA | 10.9 ± 0.35
16 | ATATAATAAGGTTAAGCACACATATTACATATATAA [CACACA_site9110] | 8.35 ± 0.23
17 | AACATGTTAAAATAAACACACAGCTAAGGTTTTTTT [CACACA_site157] | 7.4 ± 0.69
18 | TTATTTTTTTTTAGAGCACACATTTTTAATAAGGTA [CACACA_site2133] | 9.54 ± 0.2
19 | GTTAGGATAGATTAGACATGCACATAAATGCACTTC [TGCATGCA_site561] | 11.1 ± 0.34
20 | ACAAGTTTTTTTTTATCACACACAAAAAAAAAAATA [CACACA_site8377] | 7.9 ± 0.44
21 | TTATATTTGATAGTTTGTACATATAATTATTATCAT [XGTACX_site5676] | 7.86 ± 0.42
22 | GGTATTTTCACATATAGTACACAAAAATAAAATAAA [XGTACX_site2139] | 8.48 ± 0.099
23 | TAAAATAATATTTATGTGCACATATAATTATTAATT | 10.395 ± 0.007
24 | TTTGTGTATATAACAGTGCAATATTATAAATATAAA [GTGCAC_site9750] | 10.5 ± 0.51

Row | Sequence | gcPBM binding intensity (ln)
25 | GTACATTATATATATACACACATACATAATAAAGAA [CACACA_site5528] | 8.12 ± 0.23
26 | TAATAACTACAAAAAAAAAAGAAAAATAGAAAAAGG [CACACA_negctrl_site1102] | 7.75 ± 0.67
27 | ACGTGTATTTATTTAGTGCACTTTATATTTTTTCTT [GTGCAC_site9426] | 11.5 ± 0.28
28 | TATTACAAATATGGCACACATATATATATATATATT [CACACA_site3268] | 8.69 ± 0.2
29 | TATTATTATTGTTGATGTACATTTAATATAATATAT [XGTACX_site4482] | 7.7 ± 0.38
30 | TTATTAAATATAAATATGTATCTTTTATGTTATATT [CACACA_negctrl_site306] | 7.29 ± 0.44
31 | TATTAAATATATATTACATGCAAAAAAAAAAAACAA [TGCATGCA_site705] | 7.97 ± 0.52
32 | GTGTAGTAAAATCGATGTACGTACAAATCAATTATT [XGTACX_site7662] | 8.06 ± 0.39
33 | AATTCTTTACTATTCACACATATAAATATTCACTTT [CACACA_site4886] | 8 ± 0.7
34 | AATAGCTAGCTGTGCACACAAACATATTTTCCAAAT [CACACA_site880] | 9.55 ± 0.16
35 | AAAATAAATAAATATACACACCATATATATATTTTT [CACACA_site5573] | 7.61 ± 0.39
36 | TATTAATTTAAATGGGTGCAAAACCTATATAAATAT | 10.6 ± 0.55
37 | TTCTATTTTTTAAAAGTGCATATTATAAATATATAT | 9.63 ± 0.11
38 | CTTTTTTTTTTTTTTGCACACACATATATAAATATA [CACACA_site3950] | 9.74 ± 0.042
39 | AAAATAATATAAATAATATAAGTGAGCATATATATA [TGCATGCA_negctrl_site527] | 7.92 ± 0.72
40 | GGTGTTTTTCACAGATGTACACAAATAAAAAAGAAA [XGTACX_site4454] | 8.39 ± 0.47
41 | TATATATTAAAAATAGTGCAAAATAATATATATATA [GTGCAC_site9716] | 10.78 ± 0.021
42 | TATATATTCATGTGTACACACAAAAAAAAATAAAGT [CACACA_site2207] | 8.41 ± 0.65
43 | AGAATATAATTTTTATGTACATATATTAAATATATT [XGTACX_site8521] | 7.6 ± 0.37
44 | AATTTTCATTTTAGAAGTACACACAAAAAATAAAAT [XGTACX_site4426] | 8.13 ± 0.22
45 | TATATATAAATATATGTGCACTTTTTATATTTATAT | 11 ± 0.13
46 | ACGTACTGCCCTAAAGTGCATATATAATATAAACGA [GTGCAC_site9911] | 10.1 ± 0.34
47 | ATGCACTCATTGTGCACACGCATATTACGAAAAGAA [CACACA_site2638] | 10.6 ± 0.18
48 | TATATATATATATGTGCACACATAAAGATATTATTT [CACACA_site3734] | 10.18 ± 0.021

Row | Sequence | gcPBM binding intensity (ln)
49 | TTTTTTATTTTGTGCACACACATAAAAATATATATA [CACACA_site761] | 11.2 ± 0.31
50 | AAATAGTTGTTAAAGGTGCACAATATGGATATAAGA | 11.5 ± 0.38
51 | TTTTAATATATAGAGTAACAAATTTGTCTATTAATA [CACACA_negctrl_site1495] | 7.5 ± 0.58
52 | AGAAACCTTGTTAGTTAGCATATATATATATATATA [CACACA_negctrl_site372] | 9.46 ± 0.46
53 | AAATATTCATAGTATACACACATTTATTTATAACCA [CACACA_site6502] | 7.88 ± 0.52
54 | AAAATTTATAGTATGGTGCATAAAAATATATATATA | 11.4 ± 0.23
55 | CATATTATATTCTGCTTACACACATATATATATATA [CACACA_site3059] | 9.36 ± 0.29
56 | TACATTTCATTGTAATCATAAAAAATAAAGAAAAAA [XGTACX_negctrl_site542] | 7.58 ± 0.61
57 | TTTTTTTTTTTTCACGTGCACTATACATATAAGTAA | 11.1 ± 0.23
58 | TATACTGTCAATTCTACACACCATAGGGGGAGCATA [CACACA_site1875] | 9.22
59 | CAATTTATTATATATGTGCACATATAATTTTACAAA | 9.59 ± 0.24
60 | ATTTTTTAAAATATTTGTACATATATAATGCATATA [XGTACX_site7026] | 8.17 ± 0.17
61 | ATAAGTATAAGAATCAGTACACAGTTTCTACATACT [XGTACX_site5834] | 7.56 ± 0.51
62 | TTGTTTTGGATTATCACACATATAATATATACTCAT [CACACA_site4780] | 7.82 ± 0.68
63 | AAAAAAGACCATGTTAGTACATAAGATTTTTTTCAT [XGTACX_site4298] | 7.53 ± 0.57
64 | TATAGGTATATATAAGTGCAATATATATGTATATAC [GTGCAC_site9427] | 10.9 ± 0.41
65 | TTTTTTTTTTTTGAAGTGCATTACTTTTTTTGTATT [GTGCAC_site9811] | 11 ± 0.44
66 | TATAATAATAATTATACATGCATGAATATTTATATG [TGCATGCA_site811] | 7.67 ± 0.21
67 | TAATGGTGTTCATGTGGTACACTTTATAAATTGGCA [XGTACX_site729] | 7.9 ± 0.47
68 | AAAAAAAAAAAAAGTACACACTTTTGCGTACATGTA [CACACA_site7449] | 8.06 ± 0.63
69 | CTTTGTAGTATATTAACACACAACTGTTTATAATAT [CACACA_site6038] | 7.77 ± 0.54
70 | TTCATTTTATTTTAAGTGCATATTTTTATTTTTTTG | 8.82 ± 0.099
71 | ATTTAATATCACAATATATTTTTTACCCTTATCAGC [CACACA_negctrl_site491] | 7.59 ± 0.76
72 | ATATTACAAATATAATGTACAAAATATAAATATGCA [XGTACX_site8106] | 7.62 ± 0.3

Row | Sequence | gcPBM binding intensity (ln)
73 | ACAAAAAAAAACGTGGTGCATTAATAATATTGTATA [GTGCAC_site9469] | 11.7 ± 0.3
74 | AATTAATAAGAAAGGTGTACAGAAAAAAAAAAATAT [XGTACX_site2106] | 8.46 ± 0.43
75 | CCATAACTCATATGCACACATAAATATTACATATAT [CACACA_site3821] | 8.87 ± 0.13
76 | ACTATATATATAAGTGCATGTTCATTATACCTAAAG [TGCATGCA_site696] | 8.93 ± 0.57
77 | ATTAATTAAAATAGTTGTACAATCAAAAAAACAAAA [XGTACX_site7660] | 8.15 ± 0.64
78 | GAACATTTGAAATATGCACACATGTATAAACCTACA [CACACA_site2654] | 8.7 ± 0.4
79 | TAATAATTATTGCACGCACACAAAAACCTATAGATT [CACACA_site2931] | 11 ± 0.67
80 | TATTTTATAATAGGCACACATATAAAAATATATATA [CACACA_site4127] | 7.96 ± 0.52
81 | GGGAAAATAAATAAAGTGCAGATATTAAAAGTTGTA | 8.85 ± 0.31
82 | TAAATCATTTATTAAGTGCAATATTCTTTTTGAGAT | 10.3 ± 0.28
83 | ATATATATATATTTTACACACAATGGAGAAAAAAAT [CACACA_site644] | 9.01 ± 0.092
84 | AAACACACACACAAATGTACATATATATATATATTT [XGTACX_site5090] | 7.92 ± 0.51
85 | CATGAATATTTTAATGTGCACATTTATCATTATATG | 9.5 ± 0.21
86 | ATCGGTAATATTAACACACACATTTATTTATATTTA [CACACA_site6638] | 7.96 ± 0.58
87 | TATATAAATTAACCAGTGCATTATTTGGAAATTATT | 11.1 ± 0.59
88 | TATGATTAATTACCACAATTGACAAAAAAAAAAAAA [CACACA_negctrl_site336] | 8.13 ± 0.87
89 | TCCTTATAAATATATATATAATATATATATATATAT [CACACA_negctrl_site293] | 8.86 ± 0.2
90 | CACGAACACAAACACAAACACACATCATATATATAT [CACACA_site1322] | 9.25 ± 0.16
91 | GTCAACTTGTGATAAGTGCATATATATAATAAAATG | 9.875 ± 0.078
92 | GAGATTTATTTATGTGCACACTAGAACAATTGGATC [CACACA_site2090] | 9.99 ± 0.42
93 | CCTTTCCTTTTATAAGTGCATATAACAAATGTATAC [GTGCAC_site9872] | 10 ± 0.11
94 | ATTAATTTTATATATGCACACAAAATATGTTCATAT [CACACA_site9350] | 9.13 ± 0.099
